As a reminder, the AC50 is the concentration giving half of the maximal activity seen.

Read-out in assay [1]: Interleukin-6 (IL6), IL6 (gene 3569)
Put plainly: BSK_CASM3C_IL6: BioMAP Diversity Plus: CASM3C Assay for Interleukin-6 (IL6) Biomarker Activity for (AID 2283040). As to conditions: primary human coronary artery smooth muscle cells; actives raise or lower the signal.

Read-out in assay [2]: Tissue plasminogen activator (tPA), PLAT (gene 5327)
Description: BSK_BE3C_tPA: BioMAP Diversity Plus: BE3C Assay for Tissue plasminogen activator (tPA) Biomarker Activity (AID 2283041).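 For outcome: tPA level quantified by ELISA one day after compound addition.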 As to conditions: primary human bronchial epithelial cells; actives raise or lower the signal. A digest of the protocol:
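Using human lung primary bronchial epithelial cells, tPA was measured by ELISA 24 h after dosing; data fitted relative to DMSO.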

Read-out in assay [3]: Interleukin-8 (IL8), CXCL8 (gene 3576)
Description: BSK_CASM3C_IL8: BioMAP Diversity Plus: CASM3C Assay for Interleukin-8 (IL8) Biomarker Activity (AID 2283042).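 Note: IL-8 protein level quantified by ELISA.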 The following applies: primary human coronary artery smooth muscle cells; actives raise or lower the signal.

Read-out in assay [4]: Human Leukocyte Antigen - DR isotype (HLADR), HLA-DRA (gene 3122)
Description: BSK_CASM3C_HLADR: BioMAP Diversity Plus: CASM3C Assay for Human Leukocyte Antigen - DR isotype (HLADR) Biomarker Activity (AID 2283043).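 Note: cell-surface HLA-DR protein level quantified by ELISA.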 The following applies: primary human coronary artery smooth muscle cells; actives raise or lower the signal.

Read-out in assay [5]: Macrophage colony-stimulating factor (MCSF), CSF1 (gene 1435)
Put plainly: BSK_CASM3C_MCSF: BioMAP Diversity Plus: CASM3C Assay for Macrophage colony-stimulating factor (MCSF) Biomarker Activity (AID 2283044).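 Note: M-CSF protein amount quantified by ELISA after 24 h exposure.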 As to conditions: primary human coronary artery smooth muscle cells; actives raise or lower the signal.

Read-out in assay [6]: Low-density lipoprotein receptor (LDLR), LDLR (gene 3949)
Description: BSK_CASM3C_LDLR: BioMAP Diversity Plus: CASM3C Assay for Low-density lipoprotein receptor (LDLR) Biomarker Activity (AID 2283045).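 Note: LDLR protein level on the cell surface quantified by ELISA.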 As to conditions: primary human coronary artery smooth muscle cells; actives raise or lower the signal.

Read-out in assay [7]: Monocyte Chemoattractant Protein-1 (MCP1), CCL2 (gene 6347)
Description: BSK_CASM3C_MCP1: BioMAP Diversity Plus: CASM3C Assay for Monocyte Chemoattractant Protein-1 (MCP1) Biomarker Activity (AID 2283046).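 Note: MCP-1 level quantified by ELISA 24 h after dosing.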 The following applies: primary human coronary artery smooth muscle cells; actives raise or lower the signal.

A short description of assay [8]: BSK_CASM3C_Proliferation: Cell Proliferation Assessment in the BioMAP Diversity Plus: CASM3C Assay (AID 2283047).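 Note: sulforhodamine B total protein stain as relative cell number at 560 nm; sub-confluent cells exposed 48 h before staining; fitted both ways against DMSO so gain or loss of cell number.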 The following applies: primary human coronary artery smooth muscle cells.
Read-out in assay [9]: Monokine induced gamma interferon (MIG), CXCL9 (gene 4283)
Put plainly: BSK_CASM3C_MIG: BioMAP Diversity Plus: CASM3C Assay for Monokine induced gamma interferon (MIG) Biomarker Activity (AID 2283048).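 Note: MIG protein level measured by ELISA.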 As to conditions: primary human coronary artery smooth muscle cells; actives raise or lower the signal.

Read-out in assay [10]: serum amyloid A (SAA), SAA1 (gene 6288)
Put plainly: BSK_CASM3C_SAA: BioMAP Diversity Plus: CASM3C Assay for serum amyloid A (SAA) Biomarker Activity (AID 2283049).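 Note: SAA protein level quantified by ELISA.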 As to conditions: primary human coronary artery smooth muscle cells; actives raise or lower the signal.

“And” between values parts separate entries of the source, which are not always exact repeats. Equal values may be shown once. A structure can be active in one record and inactive in another. The source made the active and inactive calls. Rule for the calls: active = hit-call score of the fitted dose curve at least 0.9, where 1 is the maximum; inactive = score below 0.9.

With `FC(F)(F)C(F)(F)C(F)(F)C(F)(F)CCI`, the outcome in assay [1], in [2], in [3], in assay [4], in [5] and in [6] was inactive. The outcome in assay [7], in assay [8], in assay [9] and in assay [10] was inactive. In assay [9], the AC50 is 18.7 µM (active).
`CO[Si](OC)(c1ccccc1)c1ccccc1`: the AC50 is 31.5 µM (active) in [1]; 39.1 µM (active) in [4]; 33.2 µM (active) in assay [5]; 30.8 µM (active) in assay [6]; 36700 nM (active) in [7]; 34.2 µM (active) in [8]. The AC50 in assay [10] is 30.9 µM (active). The result in assay [2], in assay [3] and in [9] was inactive.
As for `C=CC(F)(F)C(F)(F)C(F)(F)C(F)(F)C(F)(F)C(F)(F)C(F)(F)C(F)(F)C=C`, the result in [1], in [2], in [3], in assay [4], in [5] and in assay [6] was inactive. Further, the outcome in assay [7], in [8], in assay [9] and in assay [10] was inactive.
`CCc1ccc(C(c2ccc(CC)cc2)C(Cl)Cl)cc1`: the outcome in [1], in [3], in [4], in assay [5], in assay [6] and in assay [7] was inactive. Moreover, the outcome in assay [8], in assay [9] and in assay [10] was inactive. The AC50 in assay [2] was 14.1 µM (active).
As to `FC(F)(I)C(F)(F)C(F)(F)C(F)(F)I`, the AC50 was 45.6 µM (active) and 44.9 µM (active) and 30 µM (active) in [1]; 46.5 µM (active) and 43.2 µM (active) in [2]; 47.5 µM (active) and 48.2 µM (active) in assay [3]; 50.5 µM (active) in [4]; 47.5 µM (active) and 50.2 µM (active) and 46.8 µM (active) in assay [5]; 23.6 µM (active) and 43.5 µM (active) in assay [6]. Further, the AC50 in assay [7] is 44.4 µM (active) and 46 µM (active) and 46.1 µM (active); in assay [8], 43.4 µM (active) and 49.7 µM (active) and 43.9 µM (active); in assay [9] it was 44.3 µM (active) and 48.1 µM (active) and 46.8 µM (active); in assay [10], 47.5 µM (active) and 45 µM (active) and 47.6 µM (active). The result in [2], in assay [3], in assay [4] and in assay [6] was inactive.
Consider `FC(F)(F)C(F)(F)C(F)(F)C(F)(F)C(F)(F)C(F)(F)C(F)(F)C(F)(F)F`, for which the outcome in [1], in [2], in assay [3], in assay [4], in assay [5] and in assay [6] was inactive. Further, the result in assay [7], in assay [8], in [9] and in [10] was inactive.
On to `CC(=O)Nc1ccc(N=Nc2cc(C)ccc2O)cc1`, for which the result in assay [1], in assay [2], in assay [3], in assay [4], in assay [5] and in [6] was inactive. The result in assay [7], in assay [8], in assay [9] and in assay [10] was inactive.
Turning to `FC(F)(Br)C(F)(F)C(F)(F)C(F)(F)C(F)(F)C(F)(F)Br`, the outcome in assay [1], in [2], in assay [3], in [4], in [5] and in [6] was inactive. The result in [7], in assay [8], in [9] and in assay [10] was inactive.
Regarding `O=C(O)C=C(C(F)(F)F)C(F)(F)F`, the AC50 in [1] is 13.2 µM (active) and 1.37 µM (active); in assay [2], 8.7 µM (active) and 1.53 µM (active); in [4], 9.93 µM (active) and 597 nM (active); in [8], 30 µM (active); in assay [9] it was 27.4 µM (active) and 220 nM (active). Moreover, the result in assay [3], in [5], in assay [6], in assay [7] and in assay [10] was inactive.
Regarding `O=C(O)C(F)(F)C(F)(F)C(F)(F)C(F)(F)C(F)(F)C(F)(F)C(F)(F)C(F)(F)C(F)(F)C(F)(F)C(F)(F)C(F)(F)C(F)(F)F`, the outcome in assay [1], in assay [2], in assay [3], in assay [4], in [5] and in assay [6] was inactive. In addition, the outcome in assay [7], in assay [8], in [9] and in [10] was inactive. Besides, the AC50 in assay [7] was 33.9 nM (active).
Turning to `O=S(=O)(OCCOC(F)(F)F)C(F)(F)F`, the result in assay [1], in assay [2], in assay [3], in [4], in assay [5] and in assay [6] was inactive. For the same molecule, the outcome in assay [7], in [8], in assay [9] and in assay [10] was inactive.
`O=C(O)C(F)(OC(F)(F)C(F)(OC(F)(F)C(F)(OC(F)(F)C(F)(F)C(F)(F)F)C(F)(F)F)C(F)(F)F)C(F)(F)F` (stereo not given): the outcome in assay [1], in assay [2], in [3], in [4], in [5] and in [6] was inactive. In addition, the result in assay [7], in assay [8], in [9] and in assay [10] was inactive.
Take `O=C(O)C(F)(F)C(F)(F)C(F)(F)C(F)(F)F`: the result in [1], in [2], in assay [3], in assay [4], in assay [5] and in assay [6] was inactive. Also, the outcome in assay [7], in assay [8], in assay [9] and in assay [10] was inactive.
As for `COC(=O)CCC(F)(F)C(F)(F)C(F)(F)C(F)(F)F`, the result in [1], in assay [2], in [3], in assay [4], in assay [5] and in assay [6] was inactive. Besides, the result in assay [7], in assay [8], in assay [9] and in assay [10] was inactive.
With `FC(F)(F)C(F)(F)C(F)(F)C(F)(F)C(F)(F)C(F)(F)CC1CO1` (stereo not given), the result in assay [1], in assay [2], in [3], in [4], in assay [5] and in assay [6] was inactive. Further, the outcome in assay [7], in [8], in assay [9] and in assay [10] was inactive.
Consider `O=C(Cl)C(F)(F)C(F)(F)C(F)(F)C(F)(F)C(F)(F)C(F)(F)C(F)(F)C(F)(F)F`, for which the result in assay [1], in assay [2], in assay [3], in [4], in [5] and in assay [6] was inactive. For the same molecule, the outcome in [7], in assay [8], in assay [9] and in [10] was inactive. Also, in assay [2], the AC50 was 27.5 µM (active) and 22.8 µM (active).
Turning to `O=P(O)(O)OCCC(F)(F)C(F)(F)C(F)(F)C(F)(F)C(F)(F)C(F)(F)F`, the result in assay [1], in assay [2], in assay [3], in assay [4], in assay [5] and in assay [6] was inactive. Further, the result in assay [7], in assay [8], in assay [9] and in assay [10] was inactive. Besides, the AC50 in assay [2] was 3.64 µM (active); in assay [7], 258 nM (active); in assay [10] it was 0.457 µM (active).

The record behind these values is PubChem BioAssay (EPA / NIEHS).
